# Calls of active or inactive are those of the source. Unless noted, the rule behind the calls is not given here.
# Key:
# [1] = system: Wnt5a (protein binding on small-molecule microarray); experiment: small molecules binding Wnt5a protein – biophysical, small-molecule microarray, 635/667 nm fluorescence, primary screen (AID 1142); settings: 635 nm fluorescence, higher = more signal;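 note: fluorescence read at 667 nm with signal to noise per printed feature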
# [2] = ATP-based viability of Huh7 replicon cells – cell-based, CellTiter-Glo luminescence, basal, 48 h, cytotoxicity control for HCV replication inhibitor project, primary screen (AID 1143); settings: higher = more signal, called active from +8 up or from −8 down;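 note: Huh7 hepatoma cells carrying a hepatitis C replication reporter with no stimulus; test concentration not given here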
# [3] = Pseudomonas biofilm growth suppression – PAO1 strain, BacTiter-Glo luminescence, LB-PBS, primary screen (AID 1144); settings: P. aeruginosa PAO1 biofilm, 12 h, higher = more signal
# [4] = basal CRE-LacZ reporter activity in PC12 – cell-based, unstimulated, primary screen (AID 1145); settings: no forskolin, luminescence, 4.5 h, higher = more signal, called active from +8 up or from −8 down
# [5] = forskolin-driven CRE-LacZ activity in PC12 – cell-based, CRE-LacZ reporter, forskolin-stimulated, primary screen (AID 1146); settings: luminescence, 4.5 h, higher = more signal, called active from +8 up or from −8 down;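 note: PC12 cells with 6xCRE LacZ reporter stimulated by forskolin 10 µM; beta-galactosidase reporter signal reflecting CREB driven transcription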
# [6] = target: Streptavidin (Streptomyces avidinii) (UniProt P22629); experiment: compounds binding control protein streptavidin – biophysical, small-molecule microarray, 635/667 nm fluorescence, artefact control for SMM compound annotation, primary screen (AID 1147); settings: higher = more signal;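 note: signal reflects streptavidin binding to arrayed compounds as a control protein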
# Chain of Streptavidin (Streptomyces avidinii) (P22629 whole entry, looked up): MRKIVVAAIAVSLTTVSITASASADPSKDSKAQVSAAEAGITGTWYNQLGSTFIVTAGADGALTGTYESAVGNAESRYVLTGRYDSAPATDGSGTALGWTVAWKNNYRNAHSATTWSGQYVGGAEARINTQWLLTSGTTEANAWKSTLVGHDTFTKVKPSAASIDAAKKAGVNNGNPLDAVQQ
# [7] = probe aInhba binding on compound microarray – biochemical, small-molecule microarray, 635/667 nm fluorescence, primary screen (AID 1148); settings: higher = more signal;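 note: score merges 667nm spot fluorescence with signal-to-noise for antibody binding to printed compounds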
# Torsin-1A (Homo sapiens) [8] = target: Torsin-1A (Homo sapiens) (UniProt O14656); experiment: TOR1A wild-type binding on microarray – cell lysate, small-molecule microarray, lysate, 635/667 nm, primary screen (AID 1149); settings: COS7 hTOR1A-WT lysate, 635 nm fluorescence, higher = more signal
# Chain of Torsin-1A (Homo sapiens) (O14656 whole entry, looked up): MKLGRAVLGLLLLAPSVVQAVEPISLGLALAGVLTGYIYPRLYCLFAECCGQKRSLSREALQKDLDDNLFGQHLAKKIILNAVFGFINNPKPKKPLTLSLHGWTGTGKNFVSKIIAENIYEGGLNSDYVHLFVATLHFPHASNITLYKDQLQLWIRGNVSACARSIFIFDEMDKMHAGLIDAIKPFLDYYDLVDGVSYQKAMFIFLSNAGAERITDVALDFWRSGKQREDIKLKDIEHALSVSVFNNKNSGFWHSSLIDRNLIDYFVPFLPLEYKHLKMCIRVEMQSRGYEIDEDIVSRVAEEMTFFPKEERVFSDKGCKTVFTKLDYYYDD
# Torsin-1A (Homo sapiens) [9] = target: Torsin-1A (Homo sapiens) (UniProt O14656); experiment: torsin A mutant lysate binding on microarrays – cell lysate, small-molecule microarray, COS7 lysate, 635/667 nm fluorescence, primary screen (AID 1150); settings: COS7 hTOR1A mutant lysate, 635 nm fluorescence, higher = more signal;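 note: score pools 667 nm emission and signal to noise measuring lysate protein binding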
# [10] = system: Sonic hedgehog protein (Shh); experiment: Sonic hedgehog microarray binding compounds – biochemical, small-molecule microarray, 635/667 nm fluorescence, primary screen (AID 1151); settings: 635 nm fluorescence, higher = more signal;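 note: Shh protein binding to compounds spotted on small-molecule microarray slides; score combines spot fluorescence intensity with signal-to-noise across triplicate slides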
# [11] = optical density shifts of acrAB sulA E. coli – strain DRC41, OD650, 48 h, E. coli filamentation inducer project, primary screen (AID 1152); settings: higher = more signal, called active from +8 up or from −8 down;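 note: E. coli MC1000 strain DRC41 lacking acrAB efflux pump and sulA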
# [12] = probe aLefty1 binding on compound microarray – biochemical, small-molecule microarray, 635/667 nm fluorescence, primary screen (AID 1153); settings: higher = more signal;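 note: score merges spot fluorescence with signal-to-noise ratio from the scanned slide images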
# [13] = plasmodial surface anion channel blockers, osmotic lysis – cell-based, P. falciparum Indochina, OD700, 1 h, primary screen (AID 1154); settings: P. falciparum Indochina infected RBC osmotic lysis, higher = more signal, called active from +8 up or from −8 down
# [14] = plasmodial surface anion channel blockers, osmotic lysis – cell-based, P. falciparum Indochina, OD700, 2 h, primary screen (AID 1155);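 note: lysis reports solute entry through the parasite surface anion channel PSAC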; settings: P. falciparum Indochina infected erythrocytes, higher = more signal, called active from +8 up or from −8 down
# [15] = changes in parasitized red cell lysis, either direction – P. falciparum Indochina, OD700, 3 h, PSAC antagonist project, primary screen (AID 1156); settings: P. falciparum-infected erythrocytes, osmotic lysis, higher = more signal, called active from +8 up or from −8 down
# [16] = plasmodial surface anion channel blockers, osmotic lysis – cell-based, P. falciparum Indochina, OD700, 18 h, primary screen (AID 1157); settings: P. falciparum Indochina infected erythrocytes, osmotic lysis OD700, 18 h; higher = more signal, called active from +8 up or from −8 down
# [17] = S6 kinase pathway phospho-S6 level changes – cell-based, A549, cytoblot, luminescence, serum-stimulated, primary screen (AID 1158); settings: 5 h, higher = more signal;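 note: serum-stimulated A549 lung adenocarcinoma cells; signal is phosphorylated S6 detected by cytoblot immunostaining with HRP secondary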
# [18] = target: NADPH oxidase 2 (Homo sapiens) (UniProt P04839); experiment: compounds shifting NOX2 Amplex Red fluorescence – cell-based, HEK293-NOX2, PMA-stimulated, NOX inhibitor project, primary screen (AID 1159); settings: 45 min, higher = more signal, called active from +8 up or from −8 down; note: test concentration not given here
# Chain of NADPH oxidase 2 (Homo sapiens) (P04839 whole entry, looked up): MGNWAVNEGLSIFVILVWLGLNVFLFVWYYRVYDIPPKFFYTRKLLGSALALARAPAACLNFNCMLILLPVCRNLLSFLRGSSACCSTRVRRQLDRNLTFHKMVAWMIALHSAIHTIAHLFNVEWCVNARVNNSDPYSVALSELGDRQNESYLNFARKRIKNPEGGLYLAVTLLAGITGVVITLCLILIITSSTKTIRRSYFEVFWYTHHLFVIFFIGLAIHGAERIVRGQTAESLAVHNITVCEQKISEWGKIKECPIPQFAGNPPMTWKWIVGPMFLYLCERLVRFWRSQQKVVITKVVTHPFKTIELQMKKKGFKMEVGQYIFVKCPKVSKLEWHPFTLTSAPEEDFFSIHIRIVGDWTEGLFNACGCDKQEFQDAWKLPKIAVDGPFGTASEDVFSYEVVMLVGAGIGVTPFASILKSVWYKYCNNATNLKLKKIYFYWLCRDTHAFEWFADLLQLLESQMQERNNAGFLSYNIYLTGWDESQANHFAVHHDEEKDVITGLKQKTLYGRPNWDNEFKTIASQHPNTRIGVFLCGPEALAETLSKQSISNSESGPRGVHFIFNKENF
# [19] = target: NADPH oxidase 4 (Homo sapiens) (UniProt Q9NPH5); experiment: compounds shifting NOX4 Amplex Red fluorescence – cell-based, HEK293-NOX4, tetracycline-induced, NOX inhibitor project, primary screen (AID 1160); settings: HEK293-NOX4, Amplex Red H2O2 fluorescence, 45 min; higher = more signal, called active from +8 up or from −8 down
# Chain of NADPH oxidase 4 (Homo sapiens) (Q9NPH5 whole entry, looked up): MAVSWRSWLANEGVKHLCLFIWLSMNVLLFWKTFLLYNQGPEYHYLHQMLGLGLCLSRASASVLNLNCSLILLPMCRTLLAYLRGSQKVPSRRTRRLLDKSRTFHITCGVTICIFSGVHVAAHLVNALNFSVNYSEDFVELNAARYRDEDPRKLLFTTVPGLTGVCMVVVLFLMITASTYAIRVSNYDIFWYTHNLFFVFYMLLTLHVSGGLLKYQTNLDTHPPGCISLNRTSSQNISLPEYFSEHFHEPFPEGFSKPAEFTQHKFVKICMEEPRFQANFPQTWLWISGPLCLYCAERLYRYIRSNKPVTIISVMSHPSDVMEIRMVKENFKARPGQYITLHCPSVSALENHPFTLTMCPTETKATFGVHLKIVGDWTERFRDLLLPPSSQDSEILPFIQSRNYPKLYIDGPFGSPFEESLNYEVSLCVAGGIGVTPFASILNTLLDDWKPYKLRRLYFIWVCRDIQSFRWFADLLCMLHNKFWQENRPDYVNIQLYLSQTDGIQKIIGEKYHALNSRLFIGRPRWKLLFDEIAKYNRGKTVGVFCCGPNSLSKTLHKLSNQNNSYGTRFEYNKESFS
# [20] = target: NADPH oxidase 5 (Homo sapiens) (UniProt Q96PH1); experiment: compounds shifting NOX5 Amplex Red fluorescence – cell-based, HEK293-NOX5, NOX inhibitor project, primary screen (AID 1161); settings: HEK293-NOX5, ionomycin, 45 min, higher = more signal
# Chain of NADPH oxidase 5 (Homo sapiens) (Q96PH1 whole entry, looked up): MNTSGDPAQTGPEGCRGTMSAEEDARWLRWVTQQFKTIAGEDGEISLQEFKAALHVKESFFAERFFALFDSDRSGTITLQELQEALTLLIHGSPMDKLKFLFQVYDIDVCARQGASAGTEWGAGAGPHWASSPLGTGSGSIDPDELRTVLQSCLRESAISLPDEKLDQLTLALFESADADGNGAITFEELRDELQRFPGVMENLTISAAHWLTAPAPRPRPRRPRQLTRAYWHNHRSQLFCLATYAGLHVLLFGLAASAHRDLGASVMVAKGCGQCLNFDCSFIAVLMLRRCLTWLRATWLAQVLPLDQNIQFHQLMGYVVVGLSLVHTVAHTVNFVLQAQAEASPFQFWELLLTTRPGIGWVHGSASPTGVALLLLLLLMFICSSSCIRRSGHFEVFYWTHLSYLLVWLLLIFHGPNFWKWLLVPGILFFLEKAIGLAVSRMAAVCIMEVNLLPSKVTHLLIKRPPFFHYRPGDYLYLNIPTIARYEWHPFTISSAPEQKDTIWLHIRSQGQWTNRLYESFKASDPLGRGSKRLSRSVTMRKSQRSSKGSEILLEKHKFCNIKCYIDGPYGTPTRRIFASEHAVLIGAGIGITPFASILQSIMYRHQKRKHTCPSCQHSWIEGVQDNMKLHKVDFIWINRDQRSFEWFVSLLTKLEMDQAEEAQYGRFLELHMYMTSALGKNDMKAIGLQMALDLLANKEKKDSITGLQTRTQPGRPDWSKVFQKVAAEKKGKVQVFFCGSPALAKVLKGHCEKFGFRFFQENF
Structure (SMILES),composite z-score [1],z-score [2],z-score [3],z-score [4],z-score [5],composite z-score [6],composite z-score [7],composite z-score (Torsin-1A (Homo sapiens) [8]),composite z-score (Torsin-1A (Homo sapiens) [9]),composite z-score [10],z-score [11],composite z-score [12],z-score [13],z-score [14],z-score [15],z-score [16],z-score [17],z-score [18],z-score [19],z-score [20]
CCOc1cc(C(O)C2C=CC3C(=O)N(C4CCCCC4)C(=O)C3N2Nc2ccc(OC)cc2)ccc1O (stereo not given),0.0751,-1.26 (inactive),-0.855 (inactive),0.276 (inactive),-1.51 (inactive),1.43,0.0808,0.705,1.17,-0.207,-0.0582 (inactive),0.666,6.34 (inactive),0.679 (inactive),1.04 (inactive),0.265 (inactive),-0.089,-2.2 (inactive),-3.71 (inactive),-2.46
CC(C)CNC(=O)[C@@H]1c2ccccc2C(=O)N(Cc2cc(F)cc(C(F)(F)F)c2)[C@H]1c1ccc(CO)cc1,0.342,-0.959 (inactive),0.96 (inactive),0.001 (inactive),-0.372 (inactive),0.111,0.117,0.71,0.192,0.465,2.9 (inactive),0.0571,2.62 (inactive),0.649 (inactive),1.27 (inactive),-0.111 (inactive),0.207,-0.453 (inactive),0.967 (inactive),0.52
CCCCC(=C=CC[C@@H](O)c1ccc(OCCO)cc1)C[C@@H](O)COCc1ccccc1,0.511,-2.32 (inactive),-0.656 (inactive),12.1 (active),-1.48 (inactive),-0.476,-0.203,0.611,0.699,1.38,1.98 (inactive),0.596,16.5 (active),1.73 (inactive),-0.0577 (inactive),-0.237 (inactive),1.95,-2.67 (inactive),-0.61 (inactive),-2.45
CC(C)NC(=O)[C@@]1(C)c2ccccc2C(=O)N(C(C)C)[C@H]1c1ccc(CO)cc1,-0.79,0.0942 (inactive),-0.272 (inactive),0.0924 (inactive),0.626 (inactive),-1.35,-0.197,-3.17,-2.55,0.133,-0.508 (inactive),-0.0699,1.21 (inactive),0.547 (inactive),0.702 (inactive),0.255 (inactive),0.0605,-0.0231 (inactive),0.375 (inactive),0.222
Cc1ccc(S[C@]2(C(=O)O)CC(=O)N(Cc3ccccc3Cl)[C@@H]2c2ccc(CO)cc2)cc1,0.0044,-1.55 (inactive),0.596 (inactive),0.441 (inactive),1.27 (inactive),-0.868,-0.0791,-0.951,0.822,-0.259,0.33 (inactive),-0.112,2.67 (inactive),-0.185 (inactive),0.825 (inactive),0.55 (inactive),0.227,0.646 (inactive),-1.5 (inactive),0.432
COCCOC(=O)N1C(=O)[C@@]2(c3ccccc31)[C@H](C(=O)N1CCN(c3ncccn3)CC1)[C@H]1C(=O)O[C@H](c3ccccc3)[C@H](c3ccccc3)N1[C@@H]2c1ccc(OCCO)cc1,0.561,-1.12 (inactive),-0.236 (inactive),1.3 (inactive),-0.599 (inactive),1.19,0.336,0.281,0.59,1.82,1.18 (inactive),-0.244,16.4 (active),3.96 (inactive),0.779 (inactive),1.24 (inactive),0.242,0.351 (inactive),0.798 (inactive),0.55
CN1C(=O)C2C(C1=O)C1C=C(c3ccc(CO)cc3)C2C(c2cccs2)N1Cc1cccc(OC(F)(F)F)c1 (stereo not given),0.314,-3.4 (inactive),-0.656 (inactive),-0.336 (inactive),-1.55 (inactive),0.474,0.0689,1.13,-0.0742,0.834,-0.652 (inactive),0.0999,17.4 (active),3.33 (inactive),1.81 (inactive),1.43 (inactive),0.624,-2.71 (inactive),-1.35 (inactive),-2.6
COCCCNC(=O)[C@]1(Cc2ccccc2CN=[N+]=[N-])N=C(c2ccc(OCCCO)cc2)O[C@@H]1c1ccccc1,0.419,-4.93 (inactive),-0.436 (inactive),-0.0667 (inactive),-0.577 (inactive),0.723,-0.0736,0.214,0.311,-1.07,0.65 (inactive),-0.184,26.2 (active),15.5 (active),1.28 (inactive),0.178 (inactive),1.64,-1.94 (inactive),-0.52 (inactive),-1.46
COc1ccc([Si](C)(C)[C@@H]2[C@@H](CCO)O[C@]3(C(=O)N(Cc4cccc(N5C(=O)c6cccc7cccc5c67)c4)c4ccccc43)[C@H]2C)cc1,-0.101,-5.93 (inactive),0.568 (inactive),7.33 (inactive),-0.24 (inactive),-0.138,-0.128,-0.516,-0.252,0.552,-0.21 (inactive),0.0449,3.33 (inactive),3.66 (inactive),-0.0486 (inactive),2.34 (inactive),0.0181,0.498 (inactive),0.86 (inactive),2.42
COCCCNC(=O)[C@]1(Cc2ccccc2N=[N+]=[N-])N=C(c2ccc(OCCCO)cc2)O[C@@H]1c1ccccc1N=[N+]=[N-],0.497,-4.87 (inactive),0.524 (inactive),0.432 (inactive),-1.98 (inactive),1.25,-0.0011,0.238,0.605,-0.973,-0.279 (inactive),0.616,30.8 (active),28.7 (active),1.41 (inactive),7.56 (inactive),0.105,-1.23 (inactive),0.567 (inactive),1.71
